Rows were chosen to be rich in hits. Some 2.4% of all compounds tested hit in one or more screens of this group.
POLB inh = DNA polymerase beta (human) inhibition; P06746; Pol beta primer extension/strand displacement, fluorescence kinetic; Potency, µM (titrated, usually from 114 µM), usual class: inhibitors; 340,000 compounds, 1.3% hits; AID 485314
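Preincubation: enzyme (10 nM) with compound, 15 min, RT. Reaction: substrate added to 50 nM final. Reads: 0 and 10 min. Analysis: normalized, Hill fit.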
Pol eta inh-1 = DNA polymerase eta (human) inhibition; Q9Y253; recombinant Pol eta, fluorescent DNA replication assay; Potency, µM (doses to about 114 µM), hits mostly inhibitors; 390,000 compounds, 1.2% hits; AID 588591
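Pol eta (10 nM) was preincubated with compounds for 15 min at room temperature, after which fluorescent replication substrate (50 nM final) was added to start the reaction. Fluorescence was read kinetically at 0 and 10 min.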
FEN1 inhibitor = human FEN1 inhibition; P39748; Recombinant FEN1 flap cleavage, fluorescence, 15 min; Potency, µM (doses to about 114 µM), most hits filed as inhibitors; 390,000 compounds, 0.35% hits; further: nearly all actives have a fitted effect of over 65% in size
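Enzyme 10 nM, 15 min RT preincubation with compound; start with substrate 50 nM final; reads at 0 and 15 min; qHTS titration, four-parameter Hill fit.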
Pol iota inh = blocks human DNA polymerase iota activity | Potency, µM (titrated, usually from 115 µM), most hits filed as inhibitors | 390,000 compounds, 1% hits | Pol iota fluorescent replication assay, 10 min | Q9UNA4
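Fluorescent replication assay read twice, at 0 min and 10 min after adding 50 nM (final) substrate. Enzyme (10 nM) and compounds were first incubated 15 min at room temperature; enzyme-free buffer wells were negative controls.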
Pol kappa inh-1 = blocks human DNA polymerase kappa activity; Q9UBT6; purified Pol kappa, fluorescent DNA synthesis assay, 10 min; Potency, µM (series often up to 107 µM), hits mostly inhibitors; 400,000 compounds, 0.53% hits; AID 588579
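Inhibition of 10 nM Pol kappa is measured by a fluorescent read-out at 0 and 10 min following addition of 50 nM substrate (final), with a 15-min room-temperature compound preincubation.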
WRN inhibitor = inhibitors of human WRN helicase. Q14191. WRN helicase unwinding, fluorescent forked duplex, kinetic. Potency, µM (top dose mostly 114 µM), actives largely listed as inhibitors. 360,000 compounds, 0.46% hits. AID 651768; further: nearly all actives have a fitted effect of over 55% in size
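Enzyme (20 nM final) and test compound sit together 15 min at room temperature before substrate addition. Substrate is a single-forked duplex oligonucleotide (100 nM) labelled with fluorophore and quencher, with 2 mM ATP; helicase unwinding raises red fluorescence, read kinetically.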
TbPGK inh = validation of Trypanosoma brucei phosphoglycerate kinase inhibitors. shares compounds with Pol kappa inh-1. TbPGK coupled GAPDH assay, Kinase-Glo luminescence. Potency, µM (highest dose often 57.5 µM), hits mostly inhibitors. 500 compounds, 79% hits. AID 686980; further: nearly all actives have a fitted effect of over 65% in size
POLI cherry-pick = Human Pol iota inhibitor confirmatory assay. shares compounds with Pol kappa inh-1. Pol iota primer extension, TAMRA/BHQ fluorescence. Potency, µM, hits mostly inhibitors. 1,500 compounds, 77% hits
Pol kappa inh-2 = confirmation of human DNA polymerase kappa inhibitors | shares compounds with Pol eta inh-1 | purified Pol-kappa, fluorescent strand-displacement substrate | Potency, µM, usual class: inhibitors | 920 compounds, 76% hits | AID 720501
Pol eta inh-2 = Pol eta (human) inhibition, cherry-pick confirmation | shares compounds with Pol eta inh-1 | Pol eta primer extension, TAMRA/BHQ fluorescence, 10 min | Potency, µM, hits mostly inhibitors | 2,600 compounds, 64% hits
A number is an active result; [ ] = remark or other dose. The call rests on the fitted dose curve; in most records, active means well fitted curve in the direction sought with a large enough effect; inconclusive means small, poorly fitted or top-dose-only effect, or another doubt; inactive means no such curve, though single readings can be large; an effect the other way counts as inactive or inconclusive.

Screening Cc1ccc[n+](-c2nc([O-])sc2C=O)c1 returned POLB inh inconclusive, Pol eta inh-1 22.4µM, FEN1 inhibitor inactive, Pol iota inh inconclusive, Pol kappa inh-1 inconclusive, WRN inhibitor inactive[11.6 µM], POLI cherry-pick inconclusive and Pol eta inh-2 inconclusive.
`CCOc1ccccc1NC1(c2ccccc2)C(=O)c2ccccc2C1=O` gave POLB inh inactive, Pol eta inh-1 inactive, FEN1 inhibitor inactive, Pol iota inh inactive and Pol kappa inh-1 inactive.
Screening O=S(=O)(c1ccccc1)N1CCN(S(=O)(=O)c2ccccc2)CC1 returned FEN1 inhibitor inactive, Pol iota inh inactive and Pol kappa inh-1 inactive.
`Cc1nc2cnc(N3CCOCC3)nc2n(CCc2ccccc2)c1=O` gave Pol kappa inh-1 inactive.
O=[N+]([O-])c1ccccc1NC(=S)N/N=C/c1ccc(O)c(O)c1 was read as POLB inh 3.5µM, Pol eta inh-1 3.5µM, FEN1 inhibitor inactive, Pol iota inh 8.9µM, Pol kappa inh-1 20µM, WRN inhibitor 11µM, POLI cherry-pick 47 and Pol eta inh-2 21.
`Fc1ccc(Nc2c(-c3c[nH]c4ccccc34)nc3ccccn23)cc1` gave POLB inh inactive, Pol eta inh-1 inactive, FEN1 inhibitor inactive, Pol iota inh inactive and Pol kappa inh-1 inactive.
C/C=C/C=C\C(=O)Nc1cccc(C2=NOC3(C2)C[C@H](C(N)=O)N(C(=O)/C=C/C)C3)c1 (stereo partly drawn) was read as POLB inh inconclusive, Pol eta inh-1 22.4µM, FEN1 inhibitor inactive, Pol iota inh inconclusive, Pol kappa inh-1 inconclusive, WRN inhibitor inconclusive, POLI cherry-pick 33.6 and Pol eta inh-2 37.9.
`Cc1c(Cn2cnc3c(cnn3C(C)(C)C)c2=O)cccc1C(F)(F)F` gave FEN1 inhibitor inactive, Pol iota inh inactive and Pol kappa inh-1 inactive.
Screening Nc1ncnc2c1[nH]c(=S)n2C1OC(CO)C(O)C1O (stereo not drawn) returned FEN1 inhibitor inactive, Pol iota inh inactive and Pol kappa inh-1 inactive.
C/C=C\C=C\C(=O)N1CC2(CC(c3cccc(NC(=O)CC)c3)=NO2)C[C@H]1C(N)=O (stereo partly drawn) was read as POLB inh inactive, Pol eta inh-1 35.5µM, FEN1 inhibitor inconclusive, Pol iota inh inconclusive, Pol kappa inh-1 79.4µM, WRN inhibitor inconclusive, POLI cherry-pick 11.9 and Pol eta inh-2 53.6.
CC(=O)Nc1ccc(NC(=O)CSc2nc(N)c(NC(=O)c3ccccc3F)c(=O)[nH]2)cc1 was read as POLB inh inconclusive, Pol eta inh-1 25µM, FEN1 inhibitor inactive, Pol iota inh 40µM, Pol kappa inh-1 inconclusive, WRN inhibitor inconclusive, POLI cherry-pick 67, Pol kappa inh-2 inconclusive and Pol eta inh-2 inconclusive.
For COc1cc(/C=C/c2cccc[n+]2C)ccc1OCC(=O)Nc1ccccc1C the results were POLB inh inactive, Pol eta inh-1 inactive, FEN1 inhibitor inactive, Pol iota inh inactive, Pol kappa inh-1 inactive and WRN inhibitor inactive.
`COC(=O)C(Cc1ccccc1)NS(=O)(=O)c1cc(Br)ccc1Br` (stereo not drawn) gave FEN1 inhibitor inactive, Pol iota inh inactive and Pol kappa inh-1 inactive.
`O=C(O)CCCCCN1C(=O)/C(=C/c2cn(-c3ccccc3)nc2-c2cccs2)SC1=S` gave Pol eta inh-1 inconclusive, FEN1 inhibitor inactive, Pol iota inh inconclusive, Pol kappa inh-1 inconclusive, WRN inhibitor inconclusive, POLI cherry-pick 34 and Pol kappa inh-2 inconclusive.
For O=C(COC(=O)c1ccccc1Cl)NCc1ccco1 the results were Pol eta inh-1 inconclusive, FEN1 inhibitor inactive, Pol iota inh inconclusive, Pol kappa inh-1 inactive and WRN inhibitor inconclusive.
CC(=O)NC1=NC(=O)/C(=C/c2cc(C)n(-c3cccc(C(=O)O)c3)c2C)S1 was read as POLB inh 6.31µM, Pol eta inh-1 3.98µM, FEN1 inhibitor 50.1µM, Pol iota inh 14.1µM, Pol kappa inh-1 39.8µM, WRN inhibitor 44.7µM, TbPGK inh 6.51µM, POLI cherry-pick 9.47, Pol kappa inh-2 8.44 and Pol eta inh-2 10.7.
Screening Oc1ccc2ccccc2c1C=NC12CN3CCN(CN(C3)C1)C2 returned POLB inh inactive, Pol eta inh-1 20µM, FEN1 inhibitor inactive, Pol iota inh 20µM, Pol kappa inh-1 inactive, WRN inhibitor inconclusive, POLI cherry-pick inconclusive and Pol eta inh-2 inconclusive.
Screening O=C1CC(c2ccco2)CC(O)=C1C=Nc1cc(Cl)ccc1Cl (stereo not drawn) returned POLB inh 40µM, Pol eta inh-1 inconclusive, FEN1 inhibitor inactive, Pol iota inh 22µM, Pol kappa inh-1 inconclusive, WRN inhibitor inconclusive, POLI cherry-pick 67, Pol kappa inh-2 75 and Pol eta inh-2 60.
For O=C(O)/C(=C\c1ccc(Cl)c([N+](=O)[O-])c1)c1ccc(S(=O)(=O)N2CCCC2)s1 the results were Pol eta inh-1 22.4µM, FEN1 inhibitor inactive, Pol iota inh 39.8µM, Pol kappa inh-1 inconclusive, WRN inhibitor inactive[11.6 µM], POLI cherry-pick inconclusive, Pol kappa inh-2 inconclusive and Pol eta inh-2 inconclusive.
Screening O=C(O)Cn1cnc2scc(-c3ccccc3)c2c1=O returned POLB inh inactive, Pol eta inh-1 inactive, FEN1 inhibitor inactive, Pol iota inh inactive, Pol kappa inh-1 inactive and WRN inhibitor inactive.
Cc1c(C)n(C(=O)CSc2nc3ccccc3[nH]2)c2ccccc12 was read as POLB inh 8.91µM, Pol eta inh-1 inconclusive, FEN1 inhibitor inactive, Pol iota inh inconclusive, Pol kappa inh-1 inconclusive, WRN inhibitor inconclusive, POLI cherry-pick inconclusive and Pol eta inh-2 37.9.
Oc1ccc(NCc2cccc(OCc3ccccc3)c2)cc1 was read as POLB inh inactive, Pol eta inh-1 inactive, FEN1 inhibitor inconclusive, Pol iota inh inconclusive, Pol kappa inh-1 inactive and WRN inhibitor inactive.

High-throughput results as filed in PubChem BioAssay.
